Assay outcomes (PubChem BioAssay)
Shown are actives, neighbours in structure and some others; about 31% of the full set was active somewhere.
CYP2C9 inhib: blockers of cytochrome P450 2C9 activity – biochemical, luminescence, ADME assay, primary screen. P11712. CYP2C9 Supersomes, luciferin-H conversion. inhibition, % at 5 µM. actives 20% (n = 96,000);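 active = blocking of liver enzyme CYP2C9 beyond about 50% at 5 µM, limit read from the data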
CYP2C9 act: human CYP2C9 activators, primary screen, biochemical, luminescence; Cytochrome P450 2C9 (Homo sapiens), P11712; recombinant CYP2C9, luciferin-H conversion; hits give high values; factor 1 = untreated enzyme, 0 = blocked; activation factor at 5 µM; actives 1.4% (n = 96,000);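 active = activation factor of 2 or more for CYP2C9 at a 5 µM dose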
PLAP activator: PLAP enzyme activators, biochemical, luminescence, HTS | Alkaline phosphatase, placental type (Homo sapiens), P05187 | purified PLAP enzyme, luminescent substrate read-out; hits give high values | AID 696, 2007 | actives 1.2% (n = 96,000) | activation fold at 20 µM; in the data active = activation fold above about 2
Target sequence (P05187 whole entry, looked up): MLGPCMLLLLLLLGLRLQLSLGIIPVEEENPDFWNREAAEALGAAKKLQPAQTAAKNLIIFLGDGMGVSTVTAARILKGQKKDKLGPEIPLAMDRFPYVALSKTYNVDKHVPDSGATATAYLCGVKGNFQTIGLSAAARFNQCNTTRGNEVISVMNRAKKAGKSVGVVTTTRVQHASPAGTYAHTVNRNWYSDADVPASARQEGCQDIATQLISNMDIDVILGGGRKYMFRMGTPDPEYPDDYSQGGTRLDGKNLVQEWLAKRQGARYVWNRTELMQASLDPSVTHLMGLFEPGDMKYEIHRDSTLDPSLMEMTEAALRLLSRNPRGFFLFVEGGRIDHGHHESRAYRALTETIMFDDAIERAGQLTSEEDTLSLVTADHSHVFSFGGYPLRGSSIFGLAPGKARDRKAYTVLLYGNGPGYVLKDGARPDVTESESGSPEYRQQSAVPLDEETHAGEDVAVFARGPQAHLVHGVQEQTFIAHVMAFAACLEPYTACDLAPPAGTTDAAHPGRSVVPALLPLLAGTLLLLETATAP
CYP2C19 inh: blockers of cytochrome P450 2C19 activity – biochemical, luminescence, ADME assay, primary screen; AID 778, 2007; actives 21% (n = 96,000); CYP2C19 Supersomes, luciferin-H EGE luminescence, 30 min; inhibition, % at 5 µM;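 active = CYP2C19 inhibition above a set limit at 5 µM in the primary screen, cut at about 50% in these data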
CYP2C19 activ: human CYP2C19 activators, primary screen, biochemical, luminescence. 96,000 tested, under 10 active. activation factor at 5 µM. recombinant CYP2C19, luciferin-H EGE luminescence; hits give high values; 0 = fully inhibited enzyme, 1 = untreated enzyme. AID 1025, 2008. Cytochrome P450 2C19 (Homo sapiens), P33261;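 active = activation factor of at least 2 at 5 µM in the primary screen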
Large screens that a line does not name were inactive.

CCOC(=O)c1ccccc1-c1csc(NS(=O)(=O)c2ccc(Cl)cc2)n1	CYP2C9 inhib 98.9
CC(C)C(NC(=O)CNC(=O)OC(C)(C)C)C(=O)NCc1ccccc1 (stereo not given)	none
CS(=O)(=O)N(CC(=O)N1CCN(c2ccccc2F)CC1)c1cccc(C(F)(F)F)c1	none
Cn1ncc(C#N)c1/N=C/N1CCOCC1	none
Cc1ccc(-c2noc(C3CCCN(S(=O)(=O)c4ccc5ccccc5c4)C3)n2)o1 (stereo not given)	none
C[C@@H](C(=O)NCc1ccccc1)N1C(=O)C2CC=CCC2C1=O (stereo not given in full)	none
CCCc1cc(=O)[nH]c(NCc2ccc(Cl)cc2)n1	none
Cc1ccc(/C(N)=N/OC(=O)c2cc(-c3ccccc3)nc3ccccc23)cc1	CYP2C9 inhib 54
CCn1c(=N)n(CC(O)COc2cccc(C)c2)c2ccccc21 (stereo not given)	none
O=C(NCCN1CCCC1)c1ccc(CS(=O)(=O)c2c(Cl)cccc2Cl)o1	none
O=C(CCc1nc(-c2ccccc2)no1)NCC1CCCO1 (stereo not given)	none
O=C(NCCc1c[nH]c2ccccc12)C(F)(F)C(F)F	CYP2C19 inh 72
Fc1ccc2c(c1)C1C=CCC1C(c1cc3c(cc1Br)OCO3)N2 (stereo not given)	CYP2C9 inhib 69
COc1ccccc1NS(=O)(=O)CC12CCC(CC1=O)C2(C)C (stereo not given)	CYP2C19 inh 77
CC(C)(C)c1ccc(OCC(=O)NCCN2CCCC2)cc1	none
O=C(Nc1ccc(NC(=O)c2sc3ccccc3c2Cl)cc1Cl)c1ccco1	none
CCOC(=O)NC(Nc1nnc(SCC)s1)(C(F)(F)F)C(F)(F)F	none
O=C(Nc1cccc(-c2nnn(CC(=O)N3CCc4ccccc4C3)n2)c1)C1CCC1	PLAP activator 2.3, CYP2C19 inh 84
CCOC(=O)N1CCC(N2C(=O)c3ccccc3C2Nc2ccccc2C)CC1 (stereo not given)	CYP2C9 inhib 80, CYP2C19 inh 65
CC(C)CCn1c(SCC(=O)OCn2nnc3ccccc3c2=O)nc2ccccc2c1=O	none
Cc1ccc(SCc2cc(=O)n3[nH]c(C)nc3n2)cc1	CYP2C9 inhib 56
COc1ccccc1NC(=O)C(CC(C)C)NC(=O)C1CCCCC1 (stereo not given)	CYP2C19 inh 51
COC(=O)Cn1nc(-c2ccccc2)n(-c2ccccc2)c1=S	none
CCN(CC)S(=O)(=O)c1cccc(C(=O)N2CC(O)CC2C(=O)OC)c1 (stereo not given)	none
O=C(NCC1CCCO1)c1cccs1 (stereo not given)	none
O=C(COC(=O)C1CC(=O)N(c2ccc3c(c2)OCCO3)C1)Nc1ccc2c(c1)CCC2 (stereo not given)	none
O=C(O)c1ccccc1C(=O)N1CCN(c2ccccc2)CC1	none
Cc1cc(Cl)c(S(=O)(=O)N2CCN(c3ccc(F)cc3)CC2)cc1OCC(=O)NC1CCCCC1	CYP2C9 inhib 96, CYP2C19 inh 83
COc1ccc(N2CCN(C(CNS(=O)(=O)c3cc(F)ccc3F)c3cccnc3)CC2)cc1 (stereo not given)	CYP2C9 inhib 57, CYP2C19 inh 74
O=C(COC(=O)c1ccccc1NC(=O)c1ccco1)Nc1ncc(Cl)cc1Cl	CYP2C9 inhib 64
Cc1ccc(N/C=C(/C#N)c2ccsc2)cc1	CYP2C19 inh 64
Cc1cc(C)n2c(Nc3ccc4c(c3)OCCO4)c(-c3ccccc3)nc2n1	CYP2C9 inhib 76
CCOC(=O)Cn1c2c(c(=N)c3c1CCC3)CCC2	none
Cc1ccc(-c2nc3ccc(NS(=O)(=O)c4ccccc4)cc3[nH]2)o1	CYP2C9 inhib 100, CYP2C19 inh 100
CC(c1nc2ccccc2c(=O)[nH]1)N1CCN(C)CC1 (stereo not given)	none
CCOC(=O)c1c(-c2cccs2)csc1NC(=O)COC(=O)c1c(C)noc1C	CYP2C9 inhib 87
CCOC(=O)c1c(C)[nH]c(C(=O)COC(=O)C2(C)CC2(Cl)Cl)c1C (stereo not given)	CYP2C9 inhib 99
Cc1ccc(S(=O)(=O)c2cc(C#N)c(=O)[nH]c2N)cc1	none
COc1cc([N+](=O)[O-])ccc1NC(=O)CCCOc1cccc(C)c1C	none
CCOC(=O)CN1NC2(CCCC(C)C2)NC1=S (stereo not given)	CYP2C19 inh 61.2
O=C(NC1CCN(C(=S)NCc2ccco2)CC1)NC12CC3CC(CC(C3)C1)C2	none
CCOC(=O)C(=O)/C(=C\N(C)C)c1onc(-c2ccccc2Cl)c1C(=O)OC	CYP2C9 inhib 67
Cc1ccc2c(c1)C=CC(C)N2C(=O)c1ccccc1 (stereo not given)	none
Cc1nnc(SCC(=O)Nc2ccc(S(=O)(=O)N3CCCC3)cc2)n1N	none
CC(C)c1ccc(C2C(C#N)=C(N)N3C(=C2C#N)Sc2ccccc23)cc1 (stereo not given)	CYP2C19 inh 66.7
COc1cccc(CNn2c(-c3cccc(C)c3)nc3ccccc3c2=O)c1	CYP2C9 inhib 98, CYP2C19 inh 98
O=C(COc1ccc(Cl)cc1Cl)Nc1ccc2nc3n(c(=O)c2c1)CCCC3	none
COCc1cc(C)nc2sc(C(=O)N3CCN(c4ccccc4)CC3)c(N)c12	CYP2C9 inhib 78, CYP2C19 inh 80
Cc1cnc(C)c(N2CCC(C(=O)NC(C)c3cccs3)CC2)n1 (stereo not given)	none
CCN(CC)CCNC(=O)c1ccc(Cl)c(S(=O)(=O)Nc2ccccc2OC)c1	none
CNc1nc(C)c(C(C)=O)cc1C#N	none
Cc1cc(C)c2c(=O)[nH]c(SCC(=O)Nc3ccc(N(C)C)cc3)nc2n1	CYP2C9 inhib 58
Cc1cc(NC(=O)c2oc3ccccc3c2C)ccc1-n1cnnn1	CYP2C9 inhib 77.3
O=C(CCCn1c(=O)c2sccc2n(Cc2ccc(F)cc2)c1=O)NCc1ccco1	CYP2C9 inhib 69, CYP2C19 inh 80
COc1ccc2cc(CN(CC3CCCO3)S(=O)(=O)c3ccc(C(C)=O)cc3)c(=O)[nH]c2c1 (stereo not given)	CYP2C9 inhib 60
CCOC(=O)c1cccnc1SCC(=O)NCc1ccccc1	CYP2C9 inhib 92, CYP2C19 inh 98
Cc1ccc(S(=O)(=O)N2CCCC2C(=O)Nc2nccs2)cc1 (stereo not given)	CYP2C9 inhib 61, CYP2C19 inh 60
CCOc1ccc2c(c1)c(C(C)=O)c(C)n2-c1ccccc1	CYP2C9 inhib 99, CYP2C19 inh 99
CCOc1ccc(OCC)c(N=c2oc3c(C)ncc(CO)c3cc2C(N)=O)c1	none
CCOC(=O)C1CCN(c2nc3ccccc3nc2C(C#N)C(=O)OC(C)COC)CC1 (stereo not given)	CYP2C9 inhib 63, CYP2C19 inh 61
O=C(NC(Nc1ncc(S(=O)(=O)c2ccc([N+](=O)[O-])cc2)s1)(C(F)(F)F)C(F)(F)F)c1ccc(Cl)cc1	CYP2C9 inhib 88
CCCCc1cc2c(c(NC(=O)CC)n1)c(=O)oc1ccccc12	none
COc1ccccc1NC(=O)c1nn(C)cc1Br	CYP2C9 act 2.2
O=S1(=O)NC(=NCc2ccccc2)c2ccccc21	CYP2C19 inh 60
Cc1cc(Cl)ccc1OCCCC(=O)N1CCN(C(=O)c2ccco2)CC1	CYP2C19 inh 65
CCn1c(SCC(=O)n2nc(C)cc2C)nnc1-c1ccc2c(c1)OCO2	none
CC(=O)C1=C(O)C(=O)N(CCC(=O)O)C1c1cccc(F)c1 (stereo not given)	none
CC(C)Oc1ccc(NC(=O)c2ccncc2)cc1	CYP2C9 inhib 90, CYP2C19 inh 87
